Screens (PubChem BioAssay)
BaF3 parental – counter-screen for JAK2V617F inhibitors: parental Ba/F3 viability inhibitors; CellTiter-Glo ATP luminescence; 220,000 compounds, 1.1% hits; AID 1486; inhibition, % at 5.6 µM;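 active = inhibition above a per-campaign cutoff, the mean inhibition of all tested compounds plus 3 SD, cut at about 27% in these data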
KLF5 inhibitor – inhibitors of KLF5 expression; DLD-1 KLF5 promoter-luciferase reporter, luminescence; inhibition, % at 5 µM; 290,000 compounds, 0.23% hits;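 active = inhibition above a per-plate limit of that plate's mean compound inhibition plus 3 SD, cut at about 60% in these data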;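 note: higher means less KLF5 promoter-driven luciferase light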
IEC-6 tox-1 – counter-screen for KLF5 inhibitors: cytotoxicity in IEC-6 cells; IEC-6 cytotoxicity, luminescence viability; inhibition, % at 5 µM; 290,000 compounds, 0.78% hits; AID 1825
Ba/F3 V617F tox – loss of viability in JAK2V617F-driven Ba/F3 cells; AID 1446; inhibition, % at 5.6 µM; 220,000 compounds, 1.1% hits; Ba/F3 EpoR-JAK2V617F viability, ATP luminescence;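 active = inhibition above the campaign mean plus 3 SD over all tested compounds, cut at about 24% in these data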;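 note: cytokine-independent growth of Ba/F3 cells driven by EpoR plus mutant JAK2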
aSyn 5UTR inh – 5' untranslated region of α-synuclein, MLPCN primary screen. 300,000 compounds, 0.82% hits. alpha-synuclein 5'UTR reporter, inhibitor activity. inhibition, % (tested at 7.5 µM). AID 1813; in the data active = inhibition above about 60%; inconclusive = no clear call, values can overlap the other calls;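 note: H4 neuroglioblastoma cells stably carrying SNCA 5'UTR luciferase fusion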
APP 5UTR inh – APP translation inhibition; SH-SY5Y APP 5'UTR-luciferase reporter, luminescence; inhibition, % at 2 µM; 190,000 compounds, 0.82% hits;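 active = inhibition above a set limit, derived from the sample mean plus 3 SD, cut at about 45% in these data; inconclusive = one replicate passes the limit while the other fails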
KLF5 confirm – confirmation of KLF5 inhibitors; shares compounds with KLF5 inhibitor; DLD-1 KLF5 promoter firefly luciferase reporter, luminescence; inhibition, % at 4 µM; 610 compounds, 79% hits;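 active = inhibition above a set limit taken from the earlier primary screen, cut at about 63% in these data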
IEC-6 tox-2 – counter-screen for KLF5 inhibitors: cytotoxicity in rat IEC-6 cells; inhibition, % at 4 µM; IEC-6 rat intestinal cells, viability luminescence; shares compounds with KLF5 inhibitor; 610 compounds, 56% hits; in the data active = inhibition above about 23%;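 note: cells exposed to compounds for 48 hours before viability read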
IEC-6 cytotox cf – IEC-6 cytotoxicity, confirmation assay. shares compounds with IEC-6 tox-1. IEC-6 rat intestinal epithelial viability, luminescence. inhibition, % at 5 µM. 1,900 compounds, 63% hits
Numbers stand for hits; - = inactive; ? = inconclusive; . = not tested or not shown. In the library only some 2.1% were active in any assay of this set; here they are far more common. Cut-off read from the data, not from the text of the source, unless noted: active = inhibition above about 22%; inactive = the rest.

SMILES | BaF3 parental | KLF5 inhibitor | IEC-6 tox-1 | Ba/F3 V617F tox | aSyn 5UTR inh | APP 5UTR inh | IEC-6 cytotox cf | others
COc1cc(OC)cc(C(=O)N/N=C/c2ccc(OC)c(COc3ccc(F)cc3)c2)c1 | 55 | - | 65 | - | - | 87 | 40
CC(=O)Nc1ccc(S(=O)(=O)N2CCCc3ccccc32)cc1 | - | - | 40 | - | - | - | 42
CC(OC(=O)/C=C/c1ccccc1Cl)C(=O)NC1CCCCC1C (configuration not stated) | . | . | . | . | - | . | .
COc1ccc(C(=O)N/N=C/c2sc3ccccc3c2O)cc1 | - | - | 27 | - | 84 | 51 | -
C=CCOC(=O)c1[nH]c2c(c1C)C(=O)CC(c1ccco1)C2 (configuration not stated) | 83.6 | 89.9 | 88.8 | 82.1 | 69.2 | 96.5 | 56.1 | KLF5 confirm=83.7;IEC-6 tox-2=60.2
Cc1ccc2[nH]c(-c3cccc(F)c3)cc(=O)c2c1 | 82.8 | 62.2 | 90.6 | 82.9 | 81.0 | 93.2 | 57.1 | KLF5 confirm=72.8;IEC-6 tox-2=59.0
COc1cc(C(=O)N2CCN(C(=O)c3cc(-c4ccc(Br)cc4)n[nH]3)CC2)cc(OC)c1OC | . | - | - | . | - | . | .
COc1cc(OC)cc(-c2oc3cccnc3c2C#CCCO)c1 | . | - | 25 | . | - | . | -
CCn1cc(C(=O)NCC(OC)OC)c(=O)c2cc(S(=O)(=O)N3CCC(C)CC3)ccc21 | . | - | 32 | . | - | . | 25
CC(C)(CO)NCc1cccc(OCc2ccc(Cl)cc2)c1 | - | - | - | - | - | - | .
COc1ccccc1C(=O)Nc1nc2ccccc2s1 | . | - | 29 | . | 109 | . | 28
Cc1cccc(NS(=O)(=O)c2ccc(-n3cccn3)cc2)c1C | . | - | - | . | - | . | .
CCc1nnc(NC(=O)c2ccc(S(=O)(=O)N3CCc4ccccc4C3)cc2)s1 | - | - | - | - | - | - | .
Nc1c(N=Nc2ccccc2F)c(=O)[nH]n1-c1ccccc1 | - | - | - | - | - | - | .
CCN(CC)S(=O)(=O)c1cccc(C(=O)N/N=C/c2cc(OC)c(O)c(OC)c2)c1 | - | - | - | - | - | - | .
O=C(Nc1ccc(N2CCCC2)c(Cl)c1)c1ccc([N+](=O)[O-])o1 | - | - | 70.9 | 74.8 | . | 78.5 | 36.4
CC(Cc1ccc(Cl)cc1)N1CCC(n2nccc2NC(=O)C2CCCC2)CC1 (configuration not stated) | . | - | - | . | - | . | .
O=C(NNC1=Nc2ccccc2SC1)c1ccc(F)cc1 | - | - | - | - | - | . | .
O=C(N/N=C/c1ccccc1)c1c(O)c2ccccc2[nH]c1=O | - | - | - | - | - | - | .
COc1ccc2[nH]c(C(=O)N/N=C/c3ccc(OC)c(O)c3)cc2c1 | . | 65.0 | 30.3 | . | - | . | - | KLF5 confirm=68.6;IEC-6 tox-2=-
CCOc1ccc(C2=Nn3c(nnc3-c3ccc(OC)cc3)SC2)cc1 | 57 | - | 34 | 73 | 84 | 95 | 52
O=c1cc(-c2cccc(F)c2)[nH]c2ccccc12 | 77.9 | 75.4 | 86.3 | 77.5 | 86.6 | 93.8 | 56.8 | KLF5 confirm=84.7;IEC-6 tox-2=59.9
COc1ccc(C2CC(=O)N3C(=C2C#N)SCC3(O)c2ccccc2)cc1 (configuration not stated) | - | - | - | - | - | - | .
CCOC(=O)Cn1nc(C)c([N+](=O)[O-])c1C | - | - | - | - | - | - | .
Cc1nnc(N/N=C/c2ccc(-c3ccc(Br)cc3)o2)n1N | - | - | 37 | - | - | - | -
SMILES | BaF3 parental | KLF5 inhibitor | IEC-6 tox-1 | Ba/F3 V617F tox | aSyn 5UTR inh | APP 5UTR inh | IEC-6 cytotox cf | others
Cc1ccc(C(=O)NNC(=O)c2ccccc2O)cc1S(=O)(=O)N1CCCCC1 | . | . | . | . | - | . | .
O=C(CCl)Nc1ccc(-c2ccccc2)cc1 | - | - | - | - | - | - | .
Cc1cccc(N(C(=O)c2csnn2)C(C(=O)NC2CCCCC2)c2ccncc2)c1 (configuration not stated) | . | - | - | . | - | . | .
CCOC(=O)N/N=C/c1ccc(N(CC)CC)cc1O | - | - | - | - | - | - | .
Fc1cccc(/C=N/Nc2nncc3ccccc23)c1 | . | - | - | . | - | . | .
N#CC(C#N)=C(Nc1ccc(F)cc1)SCc1cccc(Br)c1 | - | 65.1 | 29.6 | - | ? | - | 40.8 | KLF5 confirm=67.8;IEC-6 tox-2=28.3
O=C(Nc1cccc(-c2ccc(N3CCCCC3)nn2)c1)c1ccc(Br)o1 | . | . | . | . | - | . | .
COc1ccc(/C=N/Nc2nnc(C)n2N)cc1OC | - | - | 102 | - | - | - | -
C[C@@H](CSc1ccccc1)CN1CC[C@H](NC(=O)OCc2ccccc2)CCC1=O | . | - | - | . | - | . | .
Cc1c(NC(=S)N2CCN(c3ccc(F)cc3)CC2)c(=O)n(-c2ccccc2)n1C | - | - | - | - | - | - | .
COc1ccc(-c2csc(NC(=S)NC(=O)c3ccco3)n2)cc1Br | . | - | - | . | - | . | .
COc1ccc(NS(=O)(=O)c2cc(Br)cc3c2N(C(C)=O)CC3)cc1 | . | - | 38 | . | - | . | 33
CC1CC(C)(C)Nc2ccc(N=O)cc21 (configuration not stated) | 93 | - | 24 | 97 | - | 65 | -
O=S(=O)(Nc1cccc2cccnc12)c1ccc(S(=O)(=O)N2CCCC2)cc1 | - | - | 31.5 | - | - | - | 35.5
Cc1ccc(C(=O)CCNc2ccc(F)c(Cl)c2)o1 | 58 | - | 31 | 46 | - | - | 34
COC(=O)c1[nH]c2c(c1C)C(=O)CC(c1ccccc1)C2 (configuration not stated) | 75.0 | 72.2 | 87.1 | 73.6 | - | 96.1 | 63.7 | KLF5 confirm=88.1;IEC-6 tox-2=72.3
CN(C)c1ccc(N=C/C=C2\N(C)c3ccccc3C2(C)C)cc1 | - | - | - | - | - | - | .
O=C(Oc1c(-c2ccccc2)c(=O)n2c3c(cccc13)CC2)c1ccccc1 | - | - | - | - | - | . | .
CN(C)c1ccc(C(=O)c2ccc(N(C)C)c3ccccc23)cc1 | 93.6 | 80.2 | 96.9 | 93.7 | 89.0 | 95.4 | 83.8 | KLF5 confirm=91.5;IEC-6 tox-2=84.9
Cc1ccc(/C=C2/NC(=O)N(c3ccccc3)C2=O)o1 | - | - | - | - | - | - | .
COc1ccc2c(c1OC)C(=O)OC2Nc1nc(-c2ccc([N+](=O)[O-])cc2)cs1 (configuration not stated) | - | - | - | - | - | . | .
CCCCn1c(CN2CCN(c3cccc(Cl)c3)CC2)nc2c1c(=O)[nH]c(=O)n2C | 38 | - | 44 | 48 | - | 85 | 41
